Bioassay records: PubChem, University of Kansas High Throughput Screening Laboratory
Compounds with a hit are over-represented: about 3.6% of the library has one in this group of screens.
Pf apPOL block – Pf-apPOL inhibitors, biochemical, fluorescence; Plasmodium falciparum apicoplast DNA polymerase (apPOL); Recombinant Pf-apPOL, molecular beacon fluorescence, 1.5 h; inhibition, % at 10 µM; 210,000 tested, 0.25% active; AID 1794808, 2022
mHTT CaM bind – mutant huntingtin-calmodulin interaction inhibitors – biochemical, AlphaScreen, primary screen; P42858; 190,000 tested, 3.6% active; AlphaScreen His-mHTT/GST-CaM binding, luminescence; inhibition, % at 15 µM;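 note: 0% = both proteins with DMSO and 100% = one protein alone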
Active calls of the source: *. Cut-off read from the data, not from the text of the source: active = inhibition above about 50%; inactive = the rest.

For CCCC1c2cccn2CCN1C(=O)Nc1cccc(C(F)(F)F)c1 (stereo not drawn) the results were Pf apPOL block -4 and mHTT CaM bind 55*.
Cc1ccccc1CC(=O)N1CCN(c2nc3ccccc3n(C)c2=O)CC1 was read as Pf apPOL block -5 and mHTT CaM bind 3.
CCCCC(=O)NC(c1cccc([N+](=O)[O-])c1)c1ccc2cccnc2c1O (stereo not drawn) was read as Pf apPOL block -7 and mHTT CaM bind 100*.
`Cc1[nH]c2ccccc2c1C(Nc1ccccn1)c1ccc([N+](=O)[O-])cc1` (stereo not drawn) gave Pf apPOL block -1 and mHTT CaM bind 97*.
`CN(Cc1ccco1)S(=O)(=O)c1ccc2[nH]c3c(c2c1)CCCCC3` gave Pf apPOL block -4 and mHTT CaM bind 78*.
Screening Cc1cccc(C2=NC3(CCN(CC(=O)Nc4ccc(F)cc4)CC3)NC2=O)c1 returned Pf apPOL block 5 and mHTT CaM bind 69*.
O=C1/C(=C/c2ccc(-c3ccc([N+](=O)[O-])cc3)o2)C=C(c2ccccc2)N1c1cccnc1 was read as Pf apPOL block -2 and mHTT CaM bind 65*.
For CC(C(=O)NCCCN1CCCC1)C1CCN(S(=O)(=O)c2ccc(Cl)s2)CC1 (stereo not drawn) the results were Pf apPOL block -2 and mHTT CaM bind 1.
`CCN1C(=O)C2(SCCN2C(=O)c2cccc(OC)c2)c2cc(F)ccc21` (stereo not drawn) gave Pf apPOL block -1 and mHTT CaM bind 43.
For COc1ccc(-c2cc(C(F)(F)F)n3ncc(C(=O)N4CCCC4)c3n2)cc1 the results were Pf apPOL block -7 and mHTT CaM bind -6.
`O=C(NC1CCCCC1)C1c2ccccc2C(=O)N1C1CCCCC1` (stereo not drawn) gave Pf apPOL block -4 and mHTT CaM bind 9.
For CCC(=O)N1CCN(S(=O)(=O)c2ccc(C)cc2)C1c1ccc(N(C)C)cc1 (stereo not drawn) the results were Pf apPOL block -9 and mHTT CaM bind 18.
Screening Cc1ccc(C(=O)N2CCC(CCNS(=O)(=O)c3cccc(Cl)c3C)CC2)cc1 returned Pf apPOL block -6 and mHTT CaM bind 57*.
`O=C(NCc1ccccc1)c1ccc2ncnc(N3CCCC3)c2c1` gave Pf apPOL block 11 and mHTT CaM bind 42.
Screening CCc1ccccc1NC(=O)N1CCCC1c1c(C)noc1CC (stereo not drawn) returned Pf apPOL block 0 and mHTT CaM bind 0.
Screening O=C(C1COc2ccccc2O1)N1CCC(CCOc2cccc(F)c2)CC1 (stereo not drawn) returned Pf apPOL block 0 and mHTT CaM bind 6.
Screening COc1ccccc1N1CCN(S(=O)(=O)c2ccc(OC)c([N+](=O)[O-])c2)CC1 returned Pf apPOL block -5 and mHTT CaM bind 14.
For O=C(Nc1cc(F)cc(F)c1)c1csc(-c2ccc(N3CCCC3)nc2)n1 the results were Pf apPOL block -2 and mHTT CaM bind -10.
For CC1c2cccn2CCN1C(=O)Nc1cccc(C(F)(F)F)c1 (stereo not drawn) the results were Pf apPOL block -3 and mHTT CaM bind 21.
`N#CC1=C(N)Oc2n[nH]c(-c3ccc(Br)cc3)c2C1c1cn[nH]c1-c1ccc(F)cc1` (stereo not drawn) gave Pf apPOL block 0 and mHTT CaM bind 59*.
`O=C(NCc1ccc(F)c(Cl)c1)C1CCc2sc(C(=O)N3CCOCC3)cc2C1` (stereo not drawn) gave Pf apPOL block -7 and mHTT CaM bind 3.
Screening CCN(CC)CCCNC(=O)C(C)C1CCN(S(=O)(=O)c2ccc(Cl)s2)CC1 (stereo not drawn) returned Pf apPOL block 1 and mHTT CaM bind -3.
For Nc1n[nH]c(Cc2nc3ccccc3[nH]2)n1 the results were Pf apPOL block -3 and mHTT CaM bind 26.
Screening O=C(c1ccc([N+](=O)[O-])cc1)N1N=C(c2ccncc2)CC1(O)C(F)(F)F (stereo not drawn) returned Pf apPOL block 83* and mHTT CaM bind 5.
For COC(=O)c1ccc(NC(=O)N2CCCC2c2ccc(Cl)cc2)cc1 (stereo not drawn) the results were Pf apPOL block -2 and mHTT CaM bind -10.
c1csc(C2=NN3C(C2)c2ccccc2OC3c2ccc3c(c2)OCO3)c1 (stereo not drawn) was read as Pf apPOL block 1 and mHTT CaM bind 14.
CC(=O)Nc1ccc(NC(=O)c2sc3nc(-c4ccccc4)cn3c2C)cc1 was read as Pf apPOL block -4 and mHTT CaM bind -5.
For Cn1c(=O)c(-c2nc(C(C)(C)C)no2)c(O)c2ccccc21 the results were Pf apPOL block -3 and mHTT CaM bind -1.
Cc1ccc(C2=NN(C(=O)CN3CCC(C(N)=O)CC3)C(c3ccccc3)C2)c(C)c1 (stereo not drawn) was read as Pf apPOL block -2 and mHTT CaM bind 56*.
`Cn1nc(C(=O)NCc2ccc(Cl)cc2)c2c1CCN(C(=O)C1CC1)C2` gave Pf apPOL block -6 and mHTT CaM bind 83*.
COc1ccc(C(=O)NCCc2nc3ccccc3n2Cc2ccccc2F)cc1OC was read as Pf apPOL block 3 and mHTT CaM bind 32.
`CC(C)c1ccc(S(=O)(=O)N2CCN(C)c3ccccc32)cc1` gave Pf apPOL block 2 and mHTT CaM bind 41.
Screening COc1ccc(CN2C(=O)CC(C(=O)O)SC2=Nc2ccc(Cl)cc2)cc1 (stereo not drawn) returned Pf apPOL block 52* and mHTT CaM bind 4.
COc1ccc(C2=NC3(CCCCC3)N(CC(=O)Nc3ccc(F)c(Cl)c3)C2=O)cc1 was read as Pf apPOL block -6 and mHTT CaM bind 100*.
For COc1ccc(C)cc1NCc1ccccc1[N+](=O)[O-] the results were Pf apPOL block -2 and mHTT CaM bind 77*.
Cc1ccc(C)c(N2CCN(C(=O)CCCN3C(=O)CCn4nc(C)cc43)CC2)c1 was read as Pf apPOL block -3 and mHTT CaM bind 27.
Screening O=C(Nc1ccc(-c2nc3ccccc3s2)cc1)c1ncn[nH]1 returned Pf apPOL block -6 and mHTT CaM bind 54*.
`O=C(NCCCN1CCCC1)c1ccc(F)cc1` gave Pf apPOL block -2 and mHTT CaM bind -1.
For Oc1ccc(-c2[nH]ncc2-c2ccc(F)cc2)c(O)c1 the results were Pf apPOL block 17 and mHTT CaM bind 31.
Screening CCCCNC(=O)C1CCN(c2nc3ccccc3[nH]2)CC1 returned Pf apPOL block -8 and mHTT CaM bind -9.
For Cc1ccc(-c2ccc(CN3C(C(C)C)C(=O)N(Cc4cn(Cc5ccco5)nn4)CCS3(=O)=O)cc2)cc1 (stereo not drawn) the results were Pf apPOL block -6 and mHTT CaM bind 65*.
`Cc1ccc(C)c(C(=O)Nc2ccc3ncnc(N4CCCCC4)c3c2)c1` gave Pf apPOL block 1 and mHTT CaM bind 23.
`Cc1ccc(Cl)cc1NC(=O)CCSc1ccccc1` gave Pf apPOL block -3 and mHTT CaM bind -11.
COc1cc(OC)c(OC)cc1/C=C1\N=C(c2cncc(Br)c2)OC1=O was read as Pf apPOL block 6 and mHTT CaM bind 12.
For CC(=O)N1c2ccc(S(=O)(=O)N3CCCCC3C)cc2CC1C (stereo not drawn) the results were Pf apPOL block -4 and mHTT CaM bind 21.
`Cc1scc2nc(C(=O)Nc3ccccc3)nc(N3CCCC3)c12` gave Pf apPOL block -3 and mHTT CaM bind 12.
For O=C(CSc1nccn1-c1cccc(Cl)c1)Nc1ccccc1F the results were Pf apPOL block 4 and mHTT CaM bind 32.
O=[N+]([O-])c1cccc(C(Nc2ccccn2)c2ccc3cccnc3c2O)c1 (stereo not drawn) was read as Pf apPOL block -3 and mHTT CaM bind 100*.
CC(Oc1ccc(Cl)cc1Cl)C(=O)Nc1ncccn1 (stereo not drawn) was read as Pf apPOL block -2 and mHTT CaM bind -5.
`CC(=O)c1ccc2c(c1)OCCOCCOc1ccc(C(C)=O)cc1OCCO2` gave Pf apPOL block 0 and mHTT CaM bind 7.
CCC(=O)NC1CCN(C(=O)c2cccc(F)c2)C1 (stereo not drawn) was read as Pf apPOL block 4 and mHTT CaM bind 3.
`O=C(Nc1ccc(OC(F)(F)F)cc1)N1CCN(Cc2ccc3c(c2)OCO3)CC1` gave Pf apPOL block -4.
